Active and inactive are the calls of the source. The calls were made as follows: active = hit-call score of the fitted dose curve at least 0.9, where 1 is the maximum; inactive = score below 0.9.
System: not listed separately
Test: ATG_M_32_CIS: Attagene CIS-FACTORIAL HepG2 Assay for M32 Transcription Factor (Internal Marker) (AID 2282949);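 also: background control marker of the multiplexed CIS panel rather than a real target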
Conditions: HepG2 Attagene cis-factorial M32 reporter, mRNA; actives raise or lower the signal
Summary of the method: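 Internal background marker read-out: RT-PCR/capillary electrophoresis fluorescence of reporter transcripts from transiently transfected HepG2 cells after 24 h chemical exposure. Activity fitted bidirectionally relative to DMSO negative control.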

Structure (SMILES) | outcome
Nc1ccc(-c2ccc(N)c(N)c2)cc1N | inactive
O=c1[nH]c(Cl)c(Cl)cc1Cl | inactive
CCC(C)c1cc(C(C)(C)C)cc(-n2nc3ccccc3n2)c1O (centres undefined) | inactive
Nc1c(Cl)c(Cl)c(Cl)c(Cl)c1Cl | inactive
COC(=O)c1ccccc1S(=O)(=O)NC(=O)Nc1nc(C)cc(C)n1 | inactive
Nc1ccccc1C(=O)OCCc1ccccc1 | inactive
O=C(O)CCCc1ccc(N(CCCl)CCCl)cc1 | inactive
Nc1cc(Cl)cc(Cl)c1 | inactive
COC(C)(C)CCC[C@H](C)C/C=C/C(C)=C/C(=O)OC(C)C | inactive
[CH3][Sn]([CH3])([Cl])[Cl] | inactive
BrCBr | inactive
CCc1cccc(C)c1N(C(=O)CCl)[C@@H](C)COC | inactive
O=P1(NCCCl)OCCCN1CCCl (centres undefined) | inactive
O=C(O)c1cc[c]([Hg][Cl])cc1 | inactive
O=S(=O)(c1ccccc1)c1ccccc1 | inactive
Clc1ccc(-c2ccccc2)cc1 | inactive
CN(C)C(=O)C(c1ccccc1)c1ccccc1 | inactive
C=CCc1ccc(OC(=O)Cc2ccccc2)c(OC)c1 | inactive
O=P(O)(Oc1ccccc1)Oc1ccccc1 | inactive
CC1CCCC1.[C-]#[O+].[C-]#[O+].[C-]#[O+].[Mn] | inactive
[Cl][Sb]([Cl])[Cl] | inactive
SCc1ccco1 | inactive
Oc1cc(Cl)ccc1Cl | inactive
O=[N+]([O-])c1cc(C(F)(F)F)c(Cl)c([N+](=O)[O-])c1Cl | inactive
C[C@]12CCC(=O)C(O)=C1CC[C@@H]1[C@@H]2CC[C@]2(C)C(=O)CC[C@@H]12 | inactive
CSc1nc(N=[N+]=[N-])nc(NC(C)C)n1 | inactive
O=[N+]([O-])O.O=[N+]([O-])O.[Cd] | inactive

System: not listed separately
Test: ATG_M_06_CIS: Attagene CIS-FACTORIAL HepG2 Assay for M06 Transcription Factor (Internal Marker) (AID 2282950)
Conditions: HepG2 Attagene CIS-FACTORIAL M06 internal marker reporter; actives raise or lower the signal
Summary of the method: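 Fluorescence-labelled RT-PCR products from cis-promoter reporter units, cut with HpaI and resolved by capillary electrophoresis, give the signal. Cells are human HepG2, dosed for 24 h. Serves as background control, fitted relative to DMSO.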

Structure (SMILES) | outcome
Nc1ccc(-c2ccc(N)c(N)c2)cc1N | inactive
CCOP(O)OCC | inactive
C#CC1(O)CCCCC1 | inactive
O=c1[nH]c(Cl)c(Cl)cc1Cl | inactive
CCC(C)c1cc(C(C)(C)C)cc(-n2nc3ccccc3n2)c1O (centres undefined) | inactive
[CH3][Sn]([Cl])([Cl])[Cl] | inactive
Nc1c(Cl)c(Cl)c(Cl)c(Cl)c1Cl | inactive
COC(=O)c1ccccc1S(=O)(=O)NC(=O)Nc1nc(C)cc(C)n1 | inactive
Nc1ccccc1C(=O)OCCc1ccccc1 | inactive
N#Cc1cccc(C#N)c1 | inactive
O=C(O)CCCc1ccc(N(CCCl)CCCl)cc1 | inactive
Nc1cc(Cl)cc(Cl)c1 | inactive
COc1ncc(F)c2nc(S(=O)(=O)Nc3c(F)cccc3F)nn12 | inactive
COC(C)(C)CCC[C@H](C)C/C=C/C(C)=C/C(=O)OC(C)C | inactive
[CH3][Sn]([CH3])([Cl])[Cl] | inactive
BrCBr | inactive
CCc1cccc(C)c1N(C(=O)CCl)[C@@H](C)COC | inactive
O=P1(NCCCl)OCCCN1CCCl (centres undefined) | inactive
CC(Cc1ccc(C(C)(C)C)cc1)CN1C[C@@H](C)O[C@@H](C)C1 (some centres undefined) | inactive
O=C(O)c1cc[c]([Hg][Cl])cc1 | inactive

Structure (SMILES) | outcome
C[N+](C)(C)CC(=O)O | inactive
O=S(=O)(c1ccccc1)c1ccccc1 | inactive
Clc1ccc(-c2ccccc2)cc1 | inactive
CN(C)C(=O)C(c1ccccc1)c1ccccc1 | inactive
C=CCc1ccc(OC(=O)Cc2ccccc2)c(OC)c1 | inactive
O=P(O)(Oc1ccccc1)Oc1ccccc1 | inactive
CC1CCCC1.[C-]#[O+].[C-]#[O+].[C-]#[O+].[Mn] | inactive
O=C(O)COc1ccccc1 | inactive
[Cl][Sb]([Cl])[Cl] | inactive
CCC(=O)c1ccc(Cl)cc1 | inactive
Cc1ccc(N(SC(F)(Cl)Cl)S(=O)(=O)N(C)C)cc1 | inactive
CC1(C)CC(=O)CC(C)(C)N1[O] | inactive
SCc1ccco1 | inactive
O=CNC(N1CCN(C(NC=O)C(Cl)(Cl)Cl)CC1)C(Cl)(Cl)Cl (centres undefined) | inactive
Oc1cc(Cl)ccc1Cl | inactive
O=[N+]([O-])c1cc(C(F)(F)F)c(Cl)c([N+](=O)[O-])c1Cl | inactive
C[C@]12CCC(=O)C(O)=C1CC[C@@H]1[C@@H]2CC[C@]2(C)C(=O)CC[C@@H]12 | inactive
CSc1nc(N=[N+]=[N-])nc(NC(C)C)n1 | inactive
O=[N+]([O-])O.O=[N+]([O-])O.[Cd] | inactive

Molecular target: Hypoxia-inducible factor 1-alpha (Homo sapiens) (UniProt Q16665)
Test: ATG_HIF1a_CIS: Attagene CIS-FACTORIAL HepG2 Assay for human Hypoxia Inducible Factor 1 (HIF1A) (AID 2282951)
Conditions: HepG2 Attagene cis-factorial HIF1a reporter transcription; actives raise or lower the signal
Summary of the method: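 HepG2 cells transiently transfected with multiple cis-regulated reporter transcription units measure endogenous transcription factor activity. After 24 h exposure, reporter mRNA is quantified by RT-PCR with 6-FAM labelling, HpaI digestion and capillary electrophoresis. Bidirectional fitting against DMSO.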

Chain of Hypoxia-inducible factor 1-alpha (Homo sapiens) (Q16665 whole entry, looked up): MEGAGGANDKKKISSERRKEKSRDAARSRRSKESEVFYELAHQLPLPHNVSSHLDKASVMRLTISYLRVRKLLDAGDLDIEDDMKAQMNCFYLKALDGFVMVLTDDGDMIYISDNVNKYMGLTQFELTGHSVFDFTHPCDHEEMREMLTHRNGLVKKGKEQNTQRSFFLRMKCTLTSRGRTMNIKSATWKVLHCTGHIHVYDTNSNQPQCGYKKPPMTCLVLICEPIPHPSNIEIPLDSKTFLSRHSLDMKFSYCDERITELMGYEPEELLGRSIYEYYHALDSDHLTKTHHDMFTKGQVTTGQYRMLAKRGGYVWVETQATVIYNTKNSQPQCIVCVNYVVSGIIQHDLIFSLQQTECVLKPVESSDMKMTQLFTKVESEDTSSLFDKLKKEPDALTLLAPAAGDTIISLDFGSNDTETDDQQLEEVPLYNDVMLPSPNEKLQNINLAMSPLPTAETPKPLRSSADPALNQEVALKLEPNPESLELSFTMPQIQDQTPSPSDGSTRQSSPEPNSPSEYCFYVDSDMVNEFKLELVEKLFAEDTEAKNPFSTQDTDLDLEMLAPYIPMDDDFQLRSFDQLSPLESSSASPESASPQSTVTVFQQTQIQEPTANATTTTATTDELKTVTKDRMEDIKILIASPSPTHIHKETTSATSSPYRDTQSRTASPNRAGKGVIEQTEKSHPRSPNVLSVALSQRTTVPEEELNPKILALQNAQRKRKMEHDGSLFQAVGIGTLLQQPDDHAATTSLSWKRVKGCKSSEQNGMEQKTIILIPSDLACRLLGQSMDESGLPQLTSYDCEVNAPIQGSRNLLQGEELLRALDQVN

Structure (SMILES) | outcome | AC50
Nc1ccc(-c2ccc(N)c(N)c2)cc1N | inactive | –
CCOP(O)OCC | inactive | –
C#CC1(O)CCCCC1 | inactive | –
O=c1[nH]c(Cl)c(Cl)cc1Cl | – | 59.5 µM (active)
CCC(C)c1cc(C(C)(C)C)cc(-n2nc3ccccc3n2)c1O (centres undefined) | inactive | –
[CH3][Sn]([Cl])([Cl])[Cl] | inactive | –
Nc1c(Cl)c(Cl)c(Cl)c(Cl)c1Cl | inactive | –
COC(=O)c1ccccc1S(=O)(=O)NC(=O)Nc1nc(C)cc(C)n1 | inactive | –
Nc1ccccc1C(=O)OCCc1ccccc1 | – | 31.9 µM (active)
N#Cc1cccc(C#N)c1 | inactive | –
O=C(O)CCCc1ccc(N(CCCl)CCCl)cc1 | inactive | –
Nc1cc(Cl)cc(Cl)c1 | inactive | –
COc1ncc(F)c2nc(S(=O)(=O)Nc3c(F)cccc3F)nn12 | inactive | –
COC(C)(C)CCC[C@H](C)C/C=C/C(C)=C/C(=O)OC(C)C | inactive | –
[CH3][Sn]([CH3])([Cl])[Cl] | inactive | –
BrCBr | inactive | –
CCc1cccc(C)c1N(C(=O)CCl)[C@@H](C)COC | inactive | –
O=P1(NCCCl)OCCCN1CCCl (centres undefined) | inactive | –
CC(Cc1ccc(C(C)(C)C)cc1)CN1C[C@@H](C)O[C@@H](C)C1 (some centres undefined) | inactive | –

Structure (SMILES) | outcome | AC50
O=C(O)c1cc[c]([Hg][Cl])cc1 | inactive | –
O=S(=O)(c1ccccc1)c1ccccc1 | inactive | –
Clc1ccc(-c2ccccc2)cc1 | inactive | –
CN(C)C(=O)C(c1ccccc1)c1ccccc1 | inactive | –
C=CCc1ccc(OC(=O)Cc2ccccc2)c(OC)c1 | inactive | –
O=P(O)(Oc1ccccc1)Oc1ccccc1 | inactive | –
CC1CCCC1.[C-]#[O+].[C-]#[O+].[C-]#[O+].[Mn] | inactive | –
O=C(O)COc1ccccc1 | inactive | –
[Cl][Sb]([Cl])[Cl] | inactive | –
CCC(=O)c1ccc(Cl)cc1 | inactive | –
Cc1ccc(N(SC(F)(Cl)Cl)S(=O)(=O)N(C)C)cc1 | – | 11.1 µM (active)
CC1(C)CC(=O)CC(C)(C)N1[O] | inactive | –
SCc1ccco1 | inactive | –
O=CNC(N1CCN(C(NC=O)C(Cl)(Cl)Cl)CC1)C(Cl)(Cl)Cl (centres undefined) | inactive | –
Oc1cc(Cl)ccc1Cl | inactive | –
O=[N+]([O-])c1cc(C(F)(F)F)c(Cl)c([N+](=O)[O-])c1Cl | inactive | –
C[C@]12CCC(=O)C(O)=C1CC[C@@H]1[C@@H]2CC[C@]2(C)C(=O)CC[C@@H]12 | inactive | –
CSc1nc(N=[N+]=[N-])nc(NC(C)C)n1 | inactive | –
O=[N+]([O-])O.O=[N+]([O-])O.[Cd] | inactive | –

From PubChem BioAssay (EPA / NIEHS)
